Experiment [1] is described as follows: qHTS assay to identify small molecule agonists of the vitamin D receptor (VDR) signaling pathway - cell viability counter screen (AID 743224). Further: series mostly up to about 63 µM; nearly all actives have a fitted effect of over 50% in size. The gist of the method: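 VDR-bla cells were preincubated 4 h at 37C/5% CO2, then exposed to compounds for 16 h. After the 2 h room-temperature bla FRET read, CellTiter-Glo was added to the same wells and luminescence read after 30 min.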
Background: In qHTS, concentration-response curves come from the screen itself.

Experiment [2] is described as follows: qHTS assay to identify small molecule agonists of the NFkB signaling pathway (AID 1159509; active means well fitted curve in the direction sought with a large enough effect in the signal ratio in the repeat runs, not every such curve was filed as active; the % refers to the signal ratio; further: series mostly up to about 61 µM). The procedure, abridged: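 ME-180 NFkB-bla, 2,000 cells/well, overnight plating; cpd pinned in DMSO, 5 h 37 C; B/G FRET substrate 1.5 h RT; ex 405, em 460/530 nm.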
Experiment [3] is described as follows: qHTS assay to identify small molecule agonists of the NFkB signaling pathway - cell viability counter screen (AID 1159515; calls by dose curve; further: series mostly up to about 61 µM; nearly all actives have a fitted effect of over 55% in size). The gist of the method:
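NFkB-bla ME-180 cells, 2,000/well, were plated overnight at 37 C, 5% CO2, then exposed to compounds in DMSO for 5 hr. After the bla FRET read, CellTiter-Glo was added to the same wells; luminescence was read after 30 min at room temperature.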

Experiment [4] in a line: qHTS assay to identify small molecule agonists of the endoplasmic reticulum stress response signaling pathway (AID 1159516; active means well fitted activation curve with a large enough effect in the signal ratio in the repeat runs, not every such curve was filed as active; the % refers to the signal ratio). The procedure, abridged: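 CellSensor ESRE-bla HeLa cells, carrying a beta-lactamase reporter driven by the ER stress response element, were plated overnight and exposed to compounds for 5 hr at 37 C. Reporter activity was read as FRET substrate fluorescence after 2 hr at room temperature.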

Experiment [5] can be described thus: qHTS assay to identify small molecule agonists of the endoplasmic reticulum stress response signaling pathway - cell viability counter screen (AID 1159517; calls by dose curve; further: series mostly up to about 61 µM; nearly all actives have a fitted effect of over 50% in size). The procedure, abridged:
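CellTiter-Glo was added to wells already read for beta-lactamase FRET, and luminescence was recorded 30 min later. Cells: ESRE-bla HeLa, 1,500 per well, compound exposure 5 hr at 37 C.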

A short description of experiment [6]: qHTS assay to identify small molecule antagonists of the retinoid-related orphan receptor gamma (ROR-gamma) signaling pathway - cell viability counter screen (AID 1159520). Further: nearly all actives have a fitted effect of over 50% in size. The procedure, abridged:
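Tet-on ROR gamma CHO cells (1,000/well) were plated 4 hr, given compounds in DMSO for 2 hr at 37 C, then induced with 1 uM final doxycycline for 16 hr. Viability was read as ATP by CellTiter-Glo luminescence after 30 min.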

A short description of experiment [7]: qHTS assay to identify small molecule agonists of the AP-1 signaling pathway - cell viability counter screen (AID 1159525; calls by dose curve; further: nearly all actives have a fitted effect of over 55% in size). The procedure, abridged: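 ME-180 AP-1-bla, 2500 cells/well, Opti-MEM + 0.5% dialyzed FBS; overnight 37 °C; cpd 15-pt titration, 5 h 37 °C; CellTiter-Glo 30 min RT; luminescence read; normalised to TOAB and DMSO controls.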
Experiment [8] can be described thus: qHTS assay to identify small molecule agonists of the AP-1 signaling pathway (AID 1159526; calls by dose curve; further: potency means the concentration at half of the fitted maximal effect).
Experiment [9] can be described thus: qHTS assay to identify small molecule antagonists of the retinoid acid receptor (RAR) signaling pathway - cell viability counter screen (AID 1159551). Further: nearly all actives have a fitted effect of over 35% in size. The gist of the method:
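C3RL4 cells were seeded overnight at 37 C, then treated with compounds plus 1 uM (final) retinol for 6 h at 37 C. Viability was read as ATP by CellTiter-Glo luminescence after 30 min at room temperature.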

Experiment [10] can be described thus: qHTS assay to identify small molecule antagonists of the retinoic acid receptor (RAR) signaling pathway (AID 1159552; further: nearly all actives have a fitted effect of over 50% in size). The gist of the method: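 Overnight-plated C3RL4 reporter cells get compound, then retinol to 1 uM final; plates sit 6 hr at 37 C, 5% CO2. A luciferase reagent is added and light output recorded after 30 min at room temperature.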
A short description of experiment [11]: qHTS assay to identify small molecule agonists of the retinoic acid receptor (RAR) signaling pathway (AID 1159553). The procedure, abridged: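 C3RL4 cells carrying a RARE luciferase reporter were plated overnight at 37 C, then exposed to compounds in DMSO for 6 hr at 37 C and 5% CO2. Luminescence was read 30 min after luciferase reagent addition at room temperature.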

A short description of experiment [12]: qHTS assay to identify small molecule antagonists of the estrogen related receptor (ERR) signaling pathway - cell viability counter screen (AID 1224818).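 Further: series mostly up to about 46 µM; viability measured after 17.5 h of compound exposure.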 The gist of the method:
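ERR reporter cells plated 6 h at 37 C/5% CO2, then compounds in DMSO pin-transferred and incubated 17.5 h at 37 C. Viability read as CellTiter-Fluor fluorescence after 30 min at 37 C.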

The nature of experiment [13]: qHTS assay to identify small molecule agonists of the estrogen related receptor (ERR) signaling pathway (AID 1224820). The gist of the method: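 Cells: ERR line from NTP, 2,000/well. Pre-incubation 6 h, 37 C/5% CO2. Compound (DMSO) pin transfer, 18 h 37 C. One-Glo, 30 min RT, luminescence.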
Experiment [14] deals with estrogen-related receptor alpha (ERRalpha) with PGC-1alpha coactivator, human. The experiment is described as follows: qHTS assay to identify small molecule antagonists of the estrogen related receptor signaling pathway with the pleiotropic PPARgamma coactivator (PGC) (AID 1224821; calls by dose curve). The gist of the method: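 Luminescent read-out (One-Glo, 30 min at room temperature) following 18 h treatment of PGC/ERR cells at 37 C with compounds delivered in DMSO. Cells had settled 6 h at 37 C/5% CO2 before dosing.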

Experiment [15] can be described thus: qHTS assay to identify small molecule antagonists of the vitamin D receptor (VDR) signaling pathway - cell viability counter screen (AID 743225). Further: nearly all actives have a fitted effect of over 50% in size. The gist of the method: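 Cytotoxicity toward the VDR-bla HEK 293T line was scored by ATP-based CellTiter-Glo luminescence, read in the wells already used for the beta-lactamase readout after 16 h compound treatment under 3 nM 1-alpha,25-dihydroxyvitamin D3 stimulation.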

Experiment [16] can be described thus: qHTS assay to identify small molecule agonists of the RXR signaling pathway - cell viability counter screen (AID 1159529). Further: nearly all actives have a fitted effect of over 50% in size. Further: potency means the concentration at half of the fitted maximal effect. The procedure, abridged: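 Tox21 10K compounds were tested for cytotoxicity against GeneBLAzer RXR-alpha HEK 293T cells grown in 2% charcoal-stripped FBS. Exposure lasted 16 hr at 37 C, 5% CO2; viability read by CellTiter-Glo luminescence.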

For experiment [17], the target named is Retinoic acid receptor RXR-alpha (Homo sapiens) (UniProt P19793). The experiment is described as follows: qHTS assay to identify small molecule agonists of the RXR signaling pathway (AID 1159527; calls by dose curve; further: nearly all actives have a fitted effect of over 35% in size). The procedure, abridged: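 Reporter activation is measured as beta-lactamase activity via FRET substrate cleavage (emission 460/530 nm) in HEK 293T cells expressing an RXR-alpha-driven bla construct, following 16 hr compound exposure at 37 C.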
Retinoic acid receptor RXR-alpha (Homo sapiens), sequence (P19793 whole entry, looked up): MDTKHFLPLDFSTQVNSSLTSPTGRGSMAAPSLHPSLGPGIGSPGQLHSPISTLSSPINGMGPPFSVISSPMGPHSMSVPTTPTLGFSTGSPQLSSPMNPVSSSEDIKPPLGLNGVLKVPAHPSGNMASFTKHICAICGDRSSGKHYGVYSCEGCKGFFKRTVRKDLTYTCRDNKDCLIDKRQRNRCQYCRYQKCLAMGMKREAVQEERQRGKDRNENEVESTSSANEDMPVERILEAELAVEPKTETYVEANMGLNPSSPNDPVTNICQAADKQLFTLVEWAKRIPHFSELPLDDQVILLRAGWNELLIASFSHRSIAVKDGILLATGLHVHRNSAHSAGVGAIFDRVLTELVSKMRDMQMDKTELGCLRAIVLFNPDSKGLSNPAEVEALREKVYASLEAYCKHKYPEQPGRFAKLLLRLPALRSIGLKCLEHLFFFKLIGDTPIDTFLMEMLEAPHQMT

Experiment [18] deals with Nuclear receptor ROR-gamma (Homo sapiens) (UniProt P51449). Description: qHTS assay to identify small molecule antagonists of the retinoid-related orphan receptor gamma (ROR-gamma) signaling pathway (AID 1159521). The gist of the method:
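Readout: ONE-Glo luciferase luminescence, 30 min at room temperature. System: Tet-on RORγ CHO, RORE-LUC. Sequence: compound 2 h, doxycycline 1 uM final, 16 h at 37 C.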

Structures are written as SMILES. Inconclusive results are not listed. Activity calls are given as the source filed them. Unless noted, the call rests on the fitted dose curve; in most records, active means well fitted curve in the direction sought with a large enough effect in the repeat runs; inconclusive means weak or mixed curves; inactive means no such curve, though single readings can be large; an effect the other way counts as inactive or inconclusive.

For the molecule `c1cc(CN2CCCCC2)cc(OCCCNc2nc3ccccc3s2)c1`, the molecule was classed as inactive in experiment [1], in [2], in experiment [3], in experiment [4], in experiment [5] and in experiment [7]. Besides, the call in experiment [9], in experiment [12], in experiment [13] and in [14] was inactive. Also, the Potency entry in [6], in [10] and in experiment [11] was “inactive” in each case. Moreover, in [8], the Potency was 26.8 µM (active).
Regarding `CCCCCCC(=O)OCC`, the result in [1], in experiment [15], in [2], in experiment [3], in experiment [4] and in experiment [5] was inactive. The molecule was called inactive in experiment [7] and in [9]. The Potency result in [6], in experiment [8], in experiment [16], in experiment [10] and in experiment [11] was “inactive” throughout.
For `CC(C)CCCCCCN`, the call in experiment [1], in [15], in experiment [2], in experiment [3], in experiment [4] and in experiment [5] was inactive. The outcome in experiment [7] was inactive. Also, the Potency result in experiment [6], in experiment [8], in experiment [17] and in experiment [16] was “inactive” in each case.
Turning to `O=C(O)C(O)[C@H](O)[C@@H](O)[C@H](O)[C@H](O)CO` (stereo not given in full), the call in experiment [1], in experiment [2], in experiment [3], in experiment [4], in [5] and in experiment [7] was inactive. The molecule was called inactive in experiment [9]. The Potency result in experiment [6], in [18], in [8], in experiment [10] and in experiment [11] was “inactive” each time.
With `CCCCCOC(=O)Nc1nc(=O)n([C@@H]2O[C@H](C)[C@@H](O)[C@H]2O)cc1F`, the outcome in experiment [1], in experiment [15], in [2], in experiment [3], in experiment [4] and in [5] was inactive. Moreover, the call in experiment [7] was inactive. Further, the Potency result in experiment [6], in [8], in experiment [17] and in experiment [16] was “inactive” in each case.
Regarding `CCCC(C)C(=O)O` (stereo not given), the call in [1], in experiment [15], in experiment [2], in experiment [3], in [4] and in experiment [5] was inactive. Moreover, the molecule was called inactive in [7] and in experiment [9]. The Potency entry in experiment [6], in experiment [18], in [8], in experiment [10] and in [11] was “inactive” in each case. Also, in [16], the Potency is 18.7 µM (active).
As to `OCC(CO)(CO)COCC(CO)(CO)CO`, the result in [1], in [2], in experiment [3], in experiment [4], in experiment [5] and in [7] was inactive. For the same molecule, the molecule was called inactive in experiment [9]. Further, the Potency result in experiment [6], in [8] and in [17] was “inactive” in each case.
As for `CC(C)(C)OC(=O)N1C[C@@H](F)C[C@H]1C(=O)O`, the result in [1], in experiment [15], in experiment [2], in [3], in [4] and in experiment [5] was inactive. The molecule was called inactive in experiment [7] and in experiment [9]. Moreover, the Potency entry in experiment [6], in experiment [8], in experiment [17] and in experiment [16] was “inactive” each time.
For the molecule `COc1ccc(NC(C)=O)cc1`, the outcome in experiment [1], in experiment [2], in experiment [3], in [4], in [5] and in experiment [7] was inactive. Further, the call in experiment [9] was inactive. In addition, the Potency entry in experiment [6], in [8], in experiment [17], in [10] and in [11] was “inactive” each time.
Take `COc1cc(CCC(C)=O)ccc1O`: the result in experiment [1], in experiment [2], in [3], in experiment [4], in [5] and in [7] was inactive. For the same molecule, in [9], the molecule was classed as inactive. The Potency result in experiment [6], in experiment [18], in [8], in [10] and in experiment [11] was “inactive” in each case.
With `CCCCCCCCN(C)CCCCCCCC`, the outcome in [1], in [15], in [2], in [3], in [4] and in [5] was inactive. The call in [7] and in [9] was inactive. Besides, the Potency result in experiment [6], in [18], in experiment [8], in experiment [16], in experiment [10] and in experiment [11] was “inactive” in each case.

The record behind these values is PubChem BioAssay (Tox21).
